# LGR2 antag = blocks bursicon-induced cAMP signaling via Drosophila LGR2 | inhibition, % at 9.99 µM | HEK293 LGR2, CRE-luciferase, bursicon-stimulated, 4 h | 380,000 compounds, 0.35% hits | AID 720647;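 active = drop in luminescence signal, shown as inhibition above about 50% in the replicate tests, limit read from the data, passing the limit was not always enough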;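 also: agonist challenge used bursicon conditioned medium at about half maximal strength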
# PAX8 reporter = inhibitors of PAX8 transcriptional activity in RMG-I cells; 360,000 compounds, 1.2% hits; inhibition, % at 12.6 µM; RMG-I TPO-luciferase reporter, SteadyGlo, 24 h;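 active = mean replicate inhibition at least 60% with every replicate also reaching 60%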;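 also: luciferase light reporting Pax8 driven TPO promoter activity; plate controls were median of neutral control wells for no effect and mitoxantrone controls for full effect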
# Shn3 3UTR inh = reduces Shn3 3'UTR luciferase signal in osteoblasts. Clone20 osteoblast Shn3 3'UTR firefly luciferase, 24 h. inhibition, % at 12.5 µM. 360,000 compounds, 0.52% hits. AID 588674;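 active = mean inhibition of at least 75% with every replicate also reaching 75%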;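 also: 0% = median of neutral control wells and 100% = pilot-screen positive control compound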
# EWS-Fli block = blocks EWS/Fli oncoprotein-driven transcription; A673 NR0B1-luciferase reporter, viability-normalised; inhibition, % at 12.6 µM; 350,000 compounds, 0.67% hits;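 active = mean inhibition of at least 50% after viability correction, with every replicate also passing that limit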;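 also: firefly luciferase signal divided by Alamar Blue viability fluorescence both relative to DMSO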
# KKLEB cytotox = CF airway cell cytotoxicity counter-screen; 360,000 compounds, 0.36% hits; KKLEB CF airway cells viability, ATPlite luminescence, overnight; stronger effect = lower value; cells stimulated with P. aeruginosa culture filtrate; activity change (cytotoxicity), % at 5 µM;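 active = corrected activity change at or below -50% at 5 µM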
# CF NFkB block = inhibitors of cystic fibrosis induced NF-kB. 360,000 compounds, 0.86% hits. AID 588850. inhibition, % at 5 µM. KKLEB NF-kB-GFP reporter, PAF-induced, GFP fluorescence overnight;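 active = at least 50% inhibition at 5 µM, scaled per plate between neutral and stimulator controls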;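 also: PAF is a Pseudomonas aeruginosa culture filtrate used as stimulus; plate controls were PAF-stimulated DMSO wells for no effect and unstimulated DMSO wells for full effect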
# An asterisk follows results filed as active; ? = inconclusive; / = no result shown; ! = a repeat was not active. Sampled rows, rich in hits. Any-hit rate of the full collection: about 2%.
SMILES,LGR2 antag,PAX8 reporter,Shn3 3UTR inh,EWS-Fli block,KKLEB cytotox,CF NFkB block
Cc1cc2nc(-c3ccc(SCC(=O)Nc4nccs4)nc3)[nH]c2cc1C,-6,/,9,/,-59*,58*
N#Cc1cccc(-c2ccc(C3[C@@H]4CN(C(=O)C5CC5)C[C@H]3N4)cc2)c1 (some centres undefined),89*!,98*!,/,-3,/,/
O=C1c2ccccc2C(=O)C1c1ccnc2ccccc12,/,/,43,/,-70*,-134
Cc1noc(C)c1NC(=O)Nc1ccc2c(c1)CC(=O)N([C@@H](C)CO)C[C@H](C)[C@H](CN(C)Cc1ccc(C(F)(F)F)cc1)O2,38,72*,/,5,/,/
Cc1noc(C)c1NC(=O)N[C@H]1CC[C@@H](CC(=O)NCCCN(C)C)O[C@H]1CO,12,1,/,6,/,/
C[C@H]1CN([C@@H](C)CO)C(=O)Cc2cc(NC(=O)c3ccncc3)ccc2O[C@H]1CN(C)Cc1ccc(-c2ccccc2)cc1,-1,69*,/,-14,/,/
O=[N+]([O-])c1ccc(Oc2cccnc2)c([N+](=O)[O-])c1,10,64*,21,1,1,3
CCOC(=O)c1cnc(SCC(=O)Nc2sc(C)c(C)c2C#N)nc1N,/,-15,15,/,-50*,47
CO[C@H]1CN(C)C(=O)c2cc(NC(=O)c3ccccc3F)ccc2OC[C@H](C)NC[C@@H]1C,4,-6,/,-3,/,/
O=C(/C=C/c1ccc(NC(=O)c2ccccc2-c2ccccc2C(=O)O)cc1)c1ccccc1,-1,-2,-8,-13,1,-30
C[C@@H]1CN([C@@H](C)CO)C(=O)c2c(c3ccccc3n2C)-c2ccccc2CO[C@@H]1CN(C)C(=O)CCN(C)C,-23,-12,/,-10,/,/
C[C@@H]1CCCCO[C@@H](CN(C)S(=O)(=O)c2ccccc2)[C@H](C)CN([C@H](C)CO)C(=O)c2cc(NC(=O)Nc3ccc(F)cc3)ccc2O1,14,73*,/,16,/,/
C[C@@H]1CN([C@H](C)CO)C(=O)c2cccc(NC(=O)Nc3ccccc3)c2O[C@@H]1CN(C)Cc1ccc(C(=O)Nc2ccccc2N)cc1,-1,46,/,46,/,/
COCc1cn(CC[C@@H]2CC[C@@H](NC(=O)Nc3ccc(F)cc3)[C@@H](CO)O2)nn1,-4,2,/,0,/,/
COC(=O)c1cc(OC)c(OC)cc1NC(=S)Nc1cccc(Cl)c1,-15,/,2,/,7,-13
C[C@@H]1CN([C@H](C)CO)C(=O)c2cc(NC(=O)Nc3ccc(F)cc3)ccc2O[C@@H](C)CCCCO[C@H]1CN(C)S(=O)(=O)c1ccc(Cl)cc1,14,76*,17,-15,4,-6
COc1ccc2cc(-c3cc(C(=O)O)c4ccccc4n3)ccc2c1,/,36,66,/,-54*,-2
O=C(NNC(=O)C1CCN(S(=O)(=O)c2ccc(Cl)cc2)CC1)c1ccccc1O,24,33,87*,-1,11,4
CCN(CC)c1ccc(C(=O)NNC(=O)CCNC(=O)c2ccccc2)cc1,-15,-21,-15,-10,10,2
COc1cc(C=NO)nc(-c2ccccn2)c1,4,/,93*,?,-16,18
O=C(C1CCOCC1)N1CC(=O)N2[C@H](CO)[C@H](c3ccc(-c4cccnc4)cc3)[C@H]2C1,-25,/,/,-3,/,/
COc1cccc(CN2[C@@H](CO)[C@H](c3ccccc3)C23CN(C(=O)C2CC2)C3)c1,3,/,/,-13,/,/
CCCC#Cc1ccc([C@@H]2[C@@H](CO)N3C(=O)CN(C(=O)Nc4ccc(F)cc4)C[C@H]23)cc1,25,/,/,/,/,/
O=C(C[C@H]1C=C[C@H](NC(=O)CN2CCOCC2)[C@@H](CO)O1)NCCc1ccncc1,-3,/,/,5,/,/
C[C@@H]1CCCCO[C@@H](CN(C)Cc2ccc(C(F)(F)F)cc2)[C@H](C)CN([C@H](C)CO)C(=O)c2cc(NC(=O)Nc3ccc(C(F)(F)F)cc3)ccc2O1,4,69*,/,0,/,/
COc1ccc(Oc2nc3c(c(=O)n(C)c(=O)n3C)n2C)cc1,6,-7,-10,7,-3,27
COc1cccc(CN(C)C[C@H]2OCc3cnnn3CCCC(=O)N([C@@H](C)CO)C[C@H]2C)c1,-7,/,/,3,/,/
